# Test results reported in PubChem BioAssay (Tox21).
# Records with an inconclusive call do not appear. Where a call stands in place of a potency, no number is given. Active and inactive are the calls of the source. Unless noted, calls come from the whole dose curve; as a rule, active = well fitted curve in the direction sought with a large enough effect in the repeat runs; inconclusive = weak or mixed curves; inactive = no such curve, though single readings can be large; an effect the other way counts as inactive or inconclusive.
# What was measured:
# [1] = qHTS RealTime-Glo MT Cell Viability Assay in HEK293 cells - 0 hour (AID 1224880); note: nearly all actives have a fitted effect of over 45% in size; note: potency is the fitted concentration of half-maximal effect
# Method in brief: (§1)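 Tox21 screen in HEK293 using RealTime-Glo MT chemistry, with cells and reagent co-dispensed. Luminescence proportional to viable cell number was captured at intervals during 40 h compound exposure at 37 C.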
# [2] = A CellTox Green Cytotoxicity Assay to monitor cytotoxicity in HEK293 cells - 32 hour (AID 1224881); note: nearly all actives have a fitted effect of over 40% in size; note: potency is the fitted concentration of half-maximal effect
# Method in brief: (§2)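 Seeding of HEK293 cells together with cytotoxicity dye preceded a 5 h incubation at 37 C/5% CO2. Test compounds in DMSO were then added and fluorescence monitored across 40 h.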
# [3] = A CellTox Green Cytotoxicity Assay to monitor cytotoxicity in HepG2 cells - 0 hour (AID 1224882); note: nearly all actives have a fitted effect of over 35% in size; note: potency is the fitted concentration of half-maximal effect
# Method in brief: (§3)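 Nonlytic assay: viable cells exclude the dye, so fluorescence scales with cell death. HepG2 at 600 cells/well, compounds added after 5 h, signal read across 40 h.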
# [4] = A CellTox Green Cytotoxicity Assay to monitor cytotoxicity in HepG2 cells - 32 hour (AID 1224883); note: nearly all actives have a fitted effect of over 50% in size; note: potency is the fitted concentration of half-maximal effect
# Method in brief: as §3
# [5] = A CellTox Green Cytotoxicity Assay to monitor cytotoxicity in HEK293 cells - 8 hour (AID 1224884); note: nearly all actives have a fitted effect of over 35% in size; note: potency is the fitted concentration of half-maximal effect
# Method in brief: as §2
# [6] = qHTS RealTime-Glo MT Cell Viability Assay in HepG2 cells - 16 hour (AID 1224885); note: nearly all actives have a fitted effect of over 50% in size; note: potency is the fitted concentration of half-maximal effect
# Method in brief: (§4)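 Real-time, nonlytic viability: 600 HepG2 cells/well mixed with NanoLuc enzyme plus prosubstrate; 5 h settle, compound (DMSO) added by pintool; luminescence monitored over 40 h at 37 C.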
# [7] = qHTS RealTime-Glo MT Cell Viability Assay in HEK293 cells - 24 hour (AID 1224886); note: nearly all actives have a fitted effect of over 50% in size; note: potency is the fitted concentration of half-maximal effect
# Method in brief: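 Cells + reagent dispensed (600 cells/well, HEK293) → 5 h at 37 C/5% CO2 → 23 nL compound in DMSO pinned → 40 h at 37 C → luminescence read at 0, 8, 16, 24, 32, 40 h.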
# [8] = qHTS RealTime-Glo MT Cell Viability Assay in HEK293 cells - 8 hour (AID 1224887); note: nearly all actives have a fitted effect of over 50% in size; note: potency is the fitted concentration of half-maximal effect
# Method in brief: as §1
# [9] = A CellTox Green Cytotoxicity Assay to monitor cytotoxicity in HEK293 cells - 16 hour (AID 1224888); note: nearly all actives have a fitted effect of over 35% in size; note: potency is the fitted concentration of half-maximal effect
# Method in brief: as §2
# [10] = qHTS RealTime-Glo MT Cell Viability Assay in HepG2 cells - 0 hour (AID 1224889); note: nearly all actives have a fitted effect of over 50% in size; note: potency is the fitted concentration of half-maximal effect
# Method in brief: as §4
# [11] = A CellTox Green Cytotoxicity Assay to monitor cytotoxicity in HepG2 cells - 8 hour (AID 1224890); note: nearly all actives have a fitted effect of over 45% in size; note: potency is the fitted concentration of half-maximal effect
# Method in brief: as §3
# [12] = qHTS assay to identify small molecule antagonists of the androgen receptor (AR) signaling pathway using the MDA cell line in the presence of 0.5 nM R1881 - cell viability counter screen (AID 1259242); note: nearly all actives have a fitted effect of over 45% in size; note: potency is the fitted concentration of half-maximal effect
# Method in brief: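 R1881 at 0.5 nM final stimulated MDA-kb2 cells during 16 hr compound treatment at 37C. Cytotoxicity read: CellTiter-Fluor fluorescence after 30 min.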
# [13] = qHTS assay to identify small molecule phospholipidosis (PLD) inducers (AID 1259344; active = well fitted curve in the direction sought with a large enough effect; an effect the other way counts as inactive or inconclusive)
# Method in brief: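 Quantitative HTS in HepG2: compound plus LipidTOX Red dye for 24 h, paraformaldehyde fixation with Hoechst 33342, widefield high-content imaging; amiodarone as positive and DMSO as negative control.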
# [14] = qHTS assay to identify small molecule HDAC inhibitors (AID 1259364); note: potency is the fitted concentration of half-maximal effect;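 note: wild-type HCT-116 cells with endogenous class I/II HDAC activity; nearly all actives have a fitted effect of over 45% in size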
# Method in brief: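 Relative class I and II HDAC activity is taken from the luminogenic signal in HCT-116 cells, with compound exposure 2 hr and reagent development 30 min at room temperature.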
# [15] = qHTS assay to identify small molecule HDAC inhibitors - cell viability counter screen (AID 1259365)
# Method in brief: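 HCT-116 wild-type, overnight attachment; 2hr drug exposure, 37C; CellTiter-Glo luminescent ATP readout after 30min RT.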
# [16] = qHTS assay to identify small molecule agonists of the sonic hedgehog signaling (Shh) pathway - cell viability counter screen (AID 1259366); note: nearly all actives have a fitted effect of over 50% in size; note: potency is the fitted concentration of half-maximal effect
# Method in brief: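 Compounds in DMSO were pin-transferred onto 3T3 Gli1-Luc cells that had settled 4hr; plates then stood 24hr at 37C and 5% CO2. One hour before the end, CellTiter-Fluor was added and fluorescence recorded.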
# [17] = qHTS assay to identify small molecule antagonists of the sonic hedgehog signaling (Shh) pathway - cell viability counter screen (AID 1259367); note: nearly all actives have a fitted effect of over 55% in size; note: potency is the fitted concentration of half-maximal effect
# Method in brief: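 Seed 3T3 Gli1-Luc cells at 2,000 per well; incubate 4 hr; add compound in DMSO, then conditioned medium; incubate at 37C with 5% CO2; add CellTiter-Fluor after 23 hr; read fluorescence 1 hr later.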
# [18] = biological target: Estrogen receptor (Homo sapiens) (UniProt P03372); assay: qHTS assay to identify small molecule antagonists of the estrogen receptor alpha (ER-alpha) signaling pathway using the BG1 cell line in the presence of 0.1 nM 17-beta-estradiol (AID 1259244); note: nearly all actives have a fitted effect of over 50% in size; note: potency is the fitted concentration of half-maximal effect
# Method in brief: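 VM7Luc4E2; 4xERE-luciferase; 0.1 nM E2 final; 22 h co-incubation, 37C; ONE-Glo luminescence after 30 min at room temperature.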
# [19] = qHTS assay to identify small molecule antagonists of the estrogen receptor alpha (ER-alpha) signaling pathway using the BG1 cell line in the presence of 0.1 nM 17-beta-estradiol - cell viability counter screen (AID 1259241); note: nearly all actives have a fitted effect of over 40% in size; note: potency is the fitted concentration of half-maximal effect
# Method in brief: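 Following 5 days in phenol red-free medium with charcoal-stripped serum, VM7Luc4E2 cells received test compounds alongside 0.1 nM 17beta-estradiol (final) at 37C for 22 hr. Live cells were then quantified via protease-substrate fluorescence.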
# Chain of Estrogen receptor (Homo sapiens) (P03372 whole entry, looked up): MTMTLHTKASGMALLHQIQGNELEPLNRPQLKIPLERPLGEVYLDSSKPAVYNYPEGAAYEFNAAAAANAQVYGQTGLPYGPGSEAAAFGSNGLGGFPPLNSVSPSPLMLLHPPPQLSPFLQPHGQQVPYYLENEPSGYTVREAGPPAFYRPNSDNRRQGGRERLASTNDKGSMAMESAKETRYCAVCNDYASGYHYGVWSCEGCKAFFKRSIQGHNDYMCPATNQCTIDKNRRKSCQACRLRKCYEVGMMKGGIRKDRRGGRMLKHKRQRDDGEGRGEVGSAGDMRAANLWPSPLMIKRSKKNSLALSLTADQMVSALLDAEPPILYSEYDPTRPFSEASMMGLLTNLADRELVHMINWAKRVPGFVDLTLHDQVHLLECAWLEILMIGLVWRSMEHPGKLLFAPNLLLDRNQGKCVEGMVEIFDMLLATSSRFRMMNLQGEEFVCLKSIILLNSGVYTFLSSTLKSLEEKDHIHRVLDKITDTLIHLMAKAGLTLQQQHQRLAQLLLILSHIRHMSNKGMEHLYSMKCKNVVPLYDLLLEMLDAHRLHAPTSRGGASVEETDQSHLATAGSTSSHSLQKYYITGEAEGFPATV
Compound,Potency [1],Potency [2],Potency [3],Potency [4],Potency [5],Potency [6],Potency [7],Potency [8],Potency [9],Potency [10],Potency [11],Potency [12],Potency [13],Potency [14],Potency [15],Potency [16],Potency [17],Potency [18],Potency [19]
CCOC(=O)OC(C)OC(=O)[C@@H]1N2C(=O)[C@@H](NC(=O)[C@H](N)c3ccccc3)[C@H]2SC1(C)C (stereo not given in full),inactive,inactive,inactive,inactive,inactive,inactive,inactive,inactive,inactive,inactive,inactive,inactive,inactive,inactive,inactive,inactive,inactive,,
Cc1c(C)c2c(c(C)c1OC(=O)CCC(=O)OCCO)CC[C@@](C)(CCC[C@H](C)CCC[C@H](C)CCCC(C)C)O2,inactive,inactive,inactive,inactive,inactive,inactive,inactive,inactive,inactive,inactive,inactive,inactive,,inactive,,inactive,inactive,inactive,
O=c1[nH]c2ccc(Cl)cc2o1,inactive,inactive,inactive,inactive,inactive,inactive,inactive,inactive,,inactive,inactive,inactive,,inactive,,inactive,inactive,inactive,inactive
O=C(CCc1ccc(O)cc1)c1c(O)cc(O)cc1O,39.8 µM (active),inactive,inactive,inactive,inactive,inactive,39.8 µM (active),25.1 µM (active),inactive,,inactive,inactive,,inactive,inactive,inactive,inactive,inactive,inactive
C[C@@H](O)[C@H]1C(=O)N2C(C(=O)O)=C([C@H]3CCCO3)S[C@H]12,inactive,inactive,inactive,inactive,inactive,inactive,inactive,inactive,inactive,,inactive,inactive,inactive,inactive,inactive,inactive,inactive,inactive,inactive
CCn1cc(C(=O)O)c(=O)c2cc(F)c(N3CCNCC3)cc21,inactive,inactive,inactive,inactive,inactive,inactive,inactive,inactive,,inactive,inactive,inactive,inactive,inactive,inactive,inactive,inactive,inactive,inactive
C1COC1,inactive,inactive,inactive,inactive,inactive,inactive,inactive,inactive,inactive,inactive,inactive,inactive,,inactive,inactive,inactive,inactive,inactive,
O=C(O)CCc1nc(-c2ccccc2)c(-c2ccccc2)o1,inactive,inactive,inactive,inactive,inactive,inactive,inactive,inactive,inactive,,inactive,inactive,inactive,inactive,,inactive,inactive,inactive,inactive
O=C1C(=O)c2ccccc2C(O)=C1C1CCC(c2ccc(Cl)cc2)CC1 (stereo not given),7.56 µM (active),inactive,inactive,inactive,inactive,inactive,inactive,inactive,inactive,,inactive,23.7 µM (active),inactive,inactive,inactive,inactive,inactive,26.6 µM (active),26.6 µM (active)
O=C(O)CCC(=O)C(=O)O,inactive,inactive,inactive,inactive,inactive,inactive,inactive,inactive,,inactive,inactive,inactive,inactive,inactive,inactive,inactive,inactive,inactive,inactive
CCCCCCCCCCC(=O)O,inactive,inactive,inactive,inactive,inactive,inactive,inactive,inactive,inactive,,inactive,inactive,,inactive,inactive,inactive,inactive,inactive,inactive
CN1CCCC(n2nc(Cc3ccc(Cl)cc3)c3ccccc3c2=O)CC1 (stereo not given),inactive,30.1 µM (active),inactive,23.9 µM (active),inactive,inactive,8.49 µM (active),7.56 µM (active),inactive,inactive,,inactive,,inactive,inactive,10.6 µM (active),10.6 µM (active),,
Cc1ccccc1S,inactive,inactive,inactive,inactive,inactive,inactive,inactive,inactive,inactive,inactive,inactive,inactive,,inactive,inactive,inactive,inactive,inactive,
O=C(O)c1ccc(OCCCOc2ccc(C(=O)O)cc2)cc1,inactive,inactive,inactive,inactive,inactive,inactive,inactive,inactive,inactive,inactive,inactive,inactive,inactive,,inactive,inactive,inactive,,
Oc1cccc(O)c1O,inactive,inactive,inactive,inactive,inactive,inactive,inactive,inactive,inactive,inactive,inactive,inactive,inactive,inactive,inactive,,48.1 µM (active),inactive,
CCOC(=O)c1ccc(I)cc1,inactive,35 µM (active),inactive,inactive,inactive,inactive,,,,inactive,inactive,inactive,,inactive,,inactive,inactive,inactive,inactive
COc1cc(C(=O)NC2CCN(C)CC2)ccc1Nc1ncc2c(n1)N(C1CCCC1)CC(F)(F)C(=O)N2C,inactive,35.7 µM (active),inactive,25.2 µM (active),17.9 µM (active),40 µM (active),0.1 µM (active),,17.9 µM (active),inactive,50.4 µM (active),,,inactive,inactive,5.6 µM (active),0.791 µM (active),2.81 µM (active),
N#[N+]c1ccc2c(S(=O)(=O)[O-])cccc2c1O,inactive,inactive,inactive,inactive,inactive,inactive,inactive,,inactive,inactive,inactive,inactive,,,,,inactive,inactive,
N#CCc1ccc(Cl)cc1Cl,inactive,inactive,inactive,inactive,inactive,,inactive,inactive,inactive,inactive,inactive,inactive,,inactive,,inactive,inactive,inactive,inactive
C=COCC(C)C,inactive,inactive,inactive,inactive,inactive,inactive,,,,inactive,inactive,inactive,,inactive,,inactive,inactive,inactive,inactive
COC(=O)CS,inactive,inactive,inactive,inactive,inactive,inactive,inactive,inactive,,,inactive,inactive,,26.3 µM (active),,inactive,inactive,inactive,inactive
COC(=O)[C@H]1[C@H]2C[C@@H]3c4[nH]c5cc(OC)ccc5c4CCN3C[C@H]2C[C@@H](OC(=O)/C=C/c2ccc(O)c(OC)c2)[C@@H]1OC,inactive,19 µM (active),26.8 µM (active),23.9 µM (active),19 µM (active),inactive,,,16.9 µM (active),inactive,26.8 µM (active),inactive,,inactive,,inactive,inactive,inactive,inactive
CN1CCCN=C1COC(=O)C(O)(c1ccccc1)C1CCCCC1 (stereo not given),inactive,inactive,inactive,inactive,inactive,inactive,,inactive,inactive,,inactive,inactive,,,inactive,inactive,inactive,inactive,
CC(=O)[C@H]1[C@H](C#N)C[C@H]2[C@@H]3CC=C4C[C@@H](O)CC[C@]4(C)[C@H]3CC[C@@]21C,inactive,inactive,inactive,inactive,inactive,inactive,,inactive,inactive,,inactive,inactive,,inactive,inactive,inactive,inactive,inactive,inactive
O=C1Cc2cc(Cl)ccc2N1,inactive,inactive,inactive,inactive,inactive,inactive,inactive,,inactive,inactive,inactive,inactive,,inactive,inactive,inactive,inactive,,inactive
C=C1c2cccc(O)c2C(O)=C2C(=O)[C@]3(O)C(O)=C(C(N)=O)C(=O)[C@@H](N(C)C)[C@@H]3[C@@H](O)[C@H]12,inactive,inactive,inactive,inactive,inactive,,inactive,inactive,inactive,inactive,inactive,inactive,inactive,inactive,inactive,inactive,inactive,inactive,inactive
C/C=C\C/C=C/CCCCCCCCOC(C)=O,inactive,inactive,inactive,inactive,inactive,inactive,inactive,,inactive,,inactive,inactive,,inactive,inactive,inactive,inactive,inactive,inactive
CC(C)Nc1cccnc1N1CCN(C(=O)c2cc3cc(NS(C)(=O)=O)ccc3[nH]2)CC1,9.52 µM (active),inactive,inactive,inactive,inactive,inactive,inactive,inactive,,3.38 µM (active),inactive,inactive,inactive,inactive,inactive,inactive,inactive,inactive,
CN1C(=O)OC(C)(C)C1=O,inactive,inactive,inactive,inactive,inactive,,inactive,inactive,inactive,inactive,inactive,inactive,inactive,,inactive,inactive,inactive,inactive,inactive
